From ChEMBL document CHEMBL3988442, “University of Dundee, Small-Polar-MMV Screening Library” (2021) come the findings set out here.

Hit rate of the full screen: of about 69,000 compounds, about 950 (1.4%) showed an effect of 50% or more. This excerpt belongs to a sample that is enriched for strong results.

This assay concerns Mycobacterium tuberculosis. Briefly: Cornell M. t heat shock assay. Note: in the data most compounds retested in dose-response had high values. The assay is classed as functional, organism-based. Further details: dose or concentration left out as unconfirmed.
Turning to `OCCNc1cc(N2CCC(n3cc(C4CCCC4)nn3)CC2)ncn1`, the “Percent Effect” value is reported as 8.872%. For `COCCO[C@@H]1CCN(C(=O)c2ccc(C)o2)[C@@H]1Cc1cnn(C)c1`, the “Percent Effect” value is reported as 11.53%. As to `CN(C)CCn1c2c(ccc1=O)CCN(Cc1cnn(C)c1)CC2.O=C(O)C(F)(F)F.O=C(O)C(F)(F)F`, the “Percent Effect” value was found to be 10.2%. For the compound `Cc1ccccc1C(C)N(C)Cc1nc2c(cnn2C)c(=O)[nH]1` (configuration not stated), the “Percent Effect” value is -10.61%.

`Cc1nc(CN2C[C@@H](CN3CCOCC3)[C@@H](CO)C2)c2ccccn12`: the “Percent Effect” value was 1.211%. Next, `Cc1noc(C)c1C(=O)N[C@@H]1CCC[C@@H](Oc2ccccc2)[C@@H]1O`: 10.41%; `COc1ccc(CN(Cc2cccnc2)CC2CCCO2)c(OC)c1.O=C(O)CC(O)(CC(=O)O)C(=O)O` (configuration not stated): 5.923%. Take `CCCc1nc(N(C)CCc2noc(C(C)C)n2)c2cnn(C)c2n1`: the “Percent Effect” value was -6.302%. Next, `COCCn1cnnc1CNc1cc(C)nc2c(C)c(C)nn12`: 44.3%; `Cc1cc2nc(C(C)C)cc(NCCNc3ncccc3C)n2n1`: -16.57%; `Cn1cc(CN2CCCC23CCN(C(=O)c2ccccn2)CC3)cn1.O=C(O)C(F)(F)F`: -28.64%.

Take `CN(Cc1noc(C2CC2)n1)C1CCN(Cc2ccc(F)c(F)c2)C1` (configuration not stated): the “Percent Effect” value is -5.311%.

With `Cc1cnn(CC2CCCN2CC(=O)Nc2nncs2)c1` (configuration not stated), the “Percent Effect” value is on record as -6.011%. Next, `COc1cc(C(=O)N(C)C)ccc1NC(=O)c1ccsc1`: -21.05%; `COc1ccc(-c2cc(C3CCNCC3)ccn2)cc1.Cl`: -16.31%; `CC(C)c1cnc(CNc2c(F)cccc2-n2cccn2)o1`: 8.854%. As for `O=C(CC1CC1)N1C[C@@H]2CCN(c3cccnc3)C[C@@H]2C1.O=C(O)C(F)(F)F`, the “Percent Effect” value is on record as -11.14%. Turning to `CCNC(=O)Nc1ccc2c(ccn2CC(=O)N(CC)CC)c1`, the “Percent Effect” value came out at 47.91%. As for `O=C(NC(Cc1ccsc1)c1nccs1)C1CC1` (configuration not stated), the “Percent Effect” value was determined as -16.41%. The result for `CC(c1cccc(-c2ncccc2C#N)c1)N(C)C` (configuration not stated) reads 73.93%; that for `CN(C)C(=O)CC1CC2(CCN(CC3CC3)CC2)Oc2ccccc21.O=C(O)C(F)(F)F` (configuration not stated), 11.01%; that for `COc1ccc(CN2CCCC3(CCN(c4ccsc4)C3=O)C2)cc1.O=C(O)C(F)(F)F` (configuration not stated), 27.7%. `CC(Nc1nc(-c2ccccc2)nc2c1CCNCC2)c1nccs1` (configuration not stated): the “Percent Effect” value is 20.74%.

For the compound `CNCCCNc1nc(C2CCCC2)nc2c1cnn2C`, the “Percent Effect” value was -14.72%. The result for `CCn1nc(CC(C)C)cc1C(=O)NCCn1cccc1` reads 49.17%; that for `c1ccc(N2CCCC2)c(NCc2ccncc2)c1`, -19.28%. Turning to `Cc1nn(C)c2c(=O)n(CC(=O)NCc3ccccc3Cl)ccc12`, the “Percent Effect” value was -7.047%. For the compound `O=c1c(-c2ccnc(N3CCCC[C@@H]3CO)n2)cnc2sccn12`, the “Percent Effect” value is reported as -1.826%. Turning to `Cc1nc(CN2C(=O)C[C@H]3[C@H]2CCN3C2CCOC2)cs1.O=C(O)C(F)(F)F` (some centres not stated), the “Percent Effect” value stood at -20.37%. For `COCCC(=O)N1CCCC2(CCCN2Cc2ccccc2F)C1.O=C(O)C(F)(F)F` (configuration not stated), the “Percent Effect” value was determined as -33.92%.

For the compound `CC/N=c1\c(NC(=O)C(C)(C)C)c(O)oc2ccccc12`, the “Percent Effect” value is given as -10.16%. In the case of `c1ccc(CN2CCN(c3ccc4nncn4n3)CC2)nc1`, the “Percent Effect” value was 6.511%. Take `Cc1cccc(C(=O)N2C[C@@H](C)[C@@]3(CCN(c4ccsc4)C3=O)C2)n1.O=C(O)C(F)(F)F`: the “Percent Effect” value worked out at 5.09%.

In the case of `Cc1cc(NCc2cccc(C#N)c2)ccc1C(N)=O`, the “Percent Effect” value is listed as -8.044%. For `Cc1ncsc1C(=O)NCCn1nc(C2CCNC2)c2cccnc21.Cl` (configuration not stated), the “Percent Effect” value is reported as -3.491%.

Regarding `COCC1CN(c2ccncn2)Cc2cnn(CC3CCCC3)c21.O=C(O)C(F)(F)F.O=C(O)C(F)(F)F` (configuration not stated), the “Percent Effect” value is recorded as 3.159%.

In the case of `O=C(O)C(F)(F)F.O=C1COC2(CCN(C(=O)c3ccco3)CC2)CN1Cc1ccccn1`, the “Percent Effect” value was -21.74%. Next, `CCN(CC)c1ncnc2c1CCN(C(=O)Cc1ccccn1)CC2.O=C(O)C(F)(F)F.O=C(O)C(F)(F)F`: -18.08%; `OCc1ccc(CN(CCCn2ccnc2)Cc2ccncc2)o1`: -4.525%; `CCN1CCOCC2(CCCN(C(=O)c3conc3C)C2)C1.O=C(O)C(F)(F)F` (configuration not stated): -3.777%. Regarding `CCC(=O)N1CCN(C(=O)Cn2cccn2)CC1`, the “Percent Effect” value is 62.88%. Take `CS(=O)(=O)Nc1cnn(Cc2cccc(Cl)c2)c1`: the “Percent Effect” value is -3.827%. Next, `COc1ccc(F)c(CN(CCCn2ccnc2)Cc2ccc(C)s2)c1.O=C(O)CC(O)(CC(=O)O)C(=O)O`: 102.4%; `CCOC(=O)N1CCN(C(=O)c2cc(-c3ccccc3F)on2)CC1`: 9.54%. `Cc1nn(C)cc1S(=O)(=O)NCC(c1ccccc1)N1CCCCCC1.Cl` (configuration not stated): the “Percent Effect” value is reported as -15.55%. For `O=C(c1cc[nH]n1)N1CCc2ncnc(NCc3ccccn3)c2CC1`, the “Percent Effect” value is on record as -1.441%. The result for `O=C(C1CCC1)N1C[C@@H]2CC[C@H](C1)N(S(=O)(=O)c1ccccc1)C2` reads -12.74%; that for `Cc1cc(C(=O)N2CCN(c3nc4c(C)cccc4s3)CC2)no1`, 96.55%; that for `Cl.Cn1nc(C2CCCN(Cc3ccc(F)c(F)c3)C2)c2nccnc21` (configuration not stated), -15.39%.

For the compound `CN(C)c1ccccc1CN1CCC(N2CCCC2=O)CC1`, the “Percent Effect” value is given as -7.548%. For `N#CC1=C(N)Nn2c(nnc2-c2ccccc2Br)S1`, the “Percent Effect” value turned out to be -17.22%.

Consider `Cc1noc(C)c1CN1CCN(C(=O)CCn2cncn2)CC1`, for which the “Percent Effect” value is reported as -3.616%. With `Cc1cc(Nc2cnccn2)cc(C2CCCN2)n1` (configuration not stated), the “Percent Effect” value is -16.58%. For the compound `Cn1c(N2CCOCC2)nc2cc(C(=O)N3CCCOCC3)ccc21`, the “Percent Effect” value is reported as -23.59%. `CN1C[C@H]2C[C@H](C(=O)Nc3cccnc3)[C@@H](C1)O2`: the “Percent Effect” value is recorded as -0.0821%.

As to `c1cnc(N2CCCC(c3cncc(-n4ccnc4)n3)C2)nc1` (configuration not stated), the “Percent Effect” value was found to be -40.48%.

Turning to `CC(C)NC(=O)CN1CCC(c2cccc(F)c2)C1` (configuration not stated), the “Percent Effect” value was -24.09%. On to `Cc1nc(-c2cc(Cl)c3c(c2)CC(CN)O3)c[nH]1` (configuration not stated), for which the “Percent Effect” value is on record as 42.51%. Next, `Cc1ccc(Cl)cc1N1CCC(CNC(=O)CCn2ccnc2)C1` (configuration not stated): 172.3%; `Cc1nc(CN2CCCC2Cn2cccn2)nc2ccccc12` (configuration not stated): 33.45%; `CN(C)c1ccnc(C2CCCN2)n1.Cl` (configuration not stated): -9.101%. For `CCn1cncc1CN1CCN(CC2(c3ccc(C)cc3)CC2)CC1.Cl`, the “Percent Effect” value was -24.04%. As for `O=C1NCCCc2[nH]c(Cc3cccc(Cl)c3)nc21`, the “Percent Effect” value amounted to 2.952%. For `CCN(C)c1ncnc2c1CCN(Cc1ccsc1)CC2.O=C(O)C(F)(F)F.O=C(O)C(F)(F)F`, the “Percent Effect” value came to -17.94%. With `N#Cc1cccc(CN2CCn3cc(Cn4cccn4)nc3C2)c1.O=C(O)C(F)(F)F.O=C(O)C(F)(F)F`, the “Percent Effect” value was found to be -31.57%. As for `c1ccc(CNc2ccccc2N2CCCC2)nc1`, the “Percent Effect” value is listed as 50.65%. For the compound `Cc1cc(C)nc(N2CC=C[C@@H]2C(=O)NCc2ccc3c(c2)OCO3)n1.Cl`, the “Percent Effect” value was 15.24%.

Regarding `Cc1ccc(C(=O)N2CC(=O)N(Cc3cccs3)CC(O)C2)cc1` (configuration not stated), the “Percent Effect” value worked out at 58.25%. Next, `O=C(O)C(F)(F)F.O=C(c1ccc[nH]1)N1CCCn2c(CNC3CCC3)nnc2C1`: 92.9%. Turning to `OCC(O)CN1CCc2onc(-c3ccc(C(F)(F)F)cc3)c2C1` (configuration not stated), the “Percent Effect” value turned out to be 97.28%. On to `Cc1ccc(CN(CCN(C)C)Cc2ncc[nH]2)s1`, for which the “Percent Effect” value is recorded as -11.95%. For the compound `COCCn1c(-c2cccc(OC)c2)cnc1NC(=O)NCCC(C)C`, the “Percent Effect” value is given as 67.45%. On to `COc1ccccc1OCCNCCn1cccn1`, for which the “Percent Effect” value is -4.408%. For the compound `Nc1ncccc1CN1C[C@@H]2CC[C@H](C1)N(CC1CC1)C2=O`, the “Percent Effect” value came to -11.72%. Turning to `COc1ncccc1CN1C[C@H]2C[C@@H](C(=O)NCC3CC3)N(C)[C@H]2C1.O=C(O)C(F)(F)F.O=C(O)C(F)(F)F.O=C(O)C(F)(F)F`, the “Percent Effect” value is reported as -0.5017%. Regarding `CCn1cc2c(n1)C(COC)CN(C(=O)c1ccccn1)C2` (configuration not stated), the “Percent Effect” value is given as -31.72%. Take `c1nc(CCNc2nc(C3CC3)nc3c2CCNCC3)c[nH]1`: the “Percent Effect” value is listed as -37.66%.

In the case of `CC(=O)N1N=C(c2ccccc2)OC1C(=O)NCCc1ccc(O)cc1` (configuration not stated), the “Percent Effect” value turned out to be 53.53%.

`O=C(O)C(F)(F)F.O=C1[C@H]2CN(C(=O)[C@H]3CCCO3)C[C@H]2CN1CCN1CCCC1`: the “Percent Effect” value is -0.06274%. With `CCN1C[C@H]2[C@@H](C1)N(S(=O)(=O)c1ccccc1)CC[C@H]2OC.O=C(O)C(F)(F)F`, the “Percent Effect” value is 4.433%. Consider `Cn1cc(CN2C[C@H](Oc3ncccc3F)[C@H]3OCCC[C@H]32)cn1.O=C(O)C(F)(F)F.O=C(O)C(F)(F)F.O=C(O)C(F)(F)F`, for which the “Percent Effect” value is on record as -12.51%.

Consider `Cc1nc2c(c(NCc3nc4ccccc4s3)n1)CCNCC2`, for which the “Percent Effect” value stood at 105.4%. Turning to `CN1C(=O)CC(c2ccccc2)C12CCN(CCO)CC2.O=C(O)C(F)(F)F` (configuration not stated), the “Percent Effect” value is 13.27%. For the compound `Cc1c[nH]c(C(=O)N2C[C@H]3CC[C@@H]2CN(Cc2cscn2)C3)n1`, the “Percent Effect” value was 2.551%. As to `CN1CCC(c2nnc3ccc(C(=O)NC4CCCC4)cn23)C1.O=C(O)C(F)(F)F` (configuration not stated), the “Percent Effect” value is on record as -23.72%. With `O=C(O)C(F)(F)F.c1csc(CN2CCn3c(Cn4cncn4)cnc3C2)n1`, the “Percent Effect” value is -82.66%. The result for `O=C([C@@H]1CCCO1)N1CCOCC2(CCN(Cc3cccnc3)C2)C1` (some centres not stated) reads 51.35%; that for `Cc1cc(C(=O)Nc2cc(C3CC3)n[nH]2)c2c(C)nn(C)c2n1`, 28.31%; that for `C=C/C=c1\c(=C/C)oc2c(NCc3ccccc3)nc(C)nc12`, 104.3%. For `O=C(N1CCCC1)N1CCc2onc(COc3cccnc3)c2C1.O=C(O)C(F)(F)F`, the “Percent Effect” value is -4.712%. As for `Cc1nc2ccccc2nc1CN1CCCCC1Cn1cncn1` (configuration not stated), the “Percent Effect” value is 12.5%. As to `Cc1ccc2[nH]c(CN(C)Cc3n[nH]c4c3CCC4)nc2c1`, the “Percent Effect” value was found to be 98.03%.
